Results reported in PubChem BioAssay AID588342 (National Center for Advancing Translational Sciences (NCATS), 2011).
Among all 360,000 compounds or so, about 25,000 (6.9%) were called active. Another 9% or so got no clear call; they are omitted. Calls come from the whole dose curve; as a rule, active = well fitted inhibition curve with a large enough effect; inconclusive = small, poorly fitted or top-dose-only effect; inactive = flat fitted curve, though single readings scatter. The list comes from a sample in which actives are over-represented; it also holds similar structures and randomly drawn compounds. A call without a number means that no potency is given here.

The compounds below were run against Luciferin 4-monooxygenase (Photinus pyralis) (UniProt P08659) (assay: qHTS profiling assay for firefly luciferase inhibitor/activator using purifed enzyme and Km concentrations of substrates (counterscreen for miR-21 project)). Conditions: purified FLuc, luminescence inhibition; series mostly up to 57.5 µM.
Luciferin 4-monooxygenase (Photinus pyralis), sequence (P08659 whole entry, looked up): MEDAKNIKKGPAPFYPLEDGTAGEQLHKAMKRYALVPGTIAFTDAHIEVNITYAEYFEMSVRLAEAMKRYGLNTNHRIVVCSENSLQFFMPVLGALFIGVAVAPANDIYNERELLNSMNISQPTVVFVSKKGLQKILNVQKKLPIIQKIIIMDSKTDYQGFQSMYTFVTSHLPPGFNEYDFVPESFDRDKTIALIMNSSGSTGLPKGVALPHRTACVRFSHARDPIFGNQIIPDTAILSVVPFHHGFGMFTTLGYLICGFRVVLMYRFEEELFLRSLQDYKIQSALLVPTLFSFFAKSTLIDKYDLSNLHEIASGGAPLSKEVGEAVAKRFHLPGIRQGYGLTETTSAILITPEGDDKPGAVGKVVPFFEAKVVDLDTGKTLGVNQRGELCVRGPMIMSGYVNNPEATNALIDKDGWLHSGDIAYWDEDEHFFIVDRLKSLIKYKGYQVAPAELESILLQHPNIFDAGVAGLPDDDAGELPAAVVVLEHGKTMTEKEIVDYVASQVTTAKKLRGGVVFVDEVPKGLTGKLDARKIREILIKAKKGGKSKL
Summary of the method: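 Purified P. pyralis luciferase (10nM final) with 10uM D-luciferin and 10uM ATP (Km levels) in 50mM Tris acetate pH 7.5, 10mM Mg acetate, 0.01% Tween-20, 0.05% BSA; qHTS 6-point titration, ~60 µM downward; luminescence read.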
Note: nearly all actives have a fitted effect of over 55% in size.
Potency is the fitted concentration of half-maximal effect.

Row | SMILES | Potency
1 | COc1ccc(-c2nc(Cn3c(=O)cc(C)c4c(C)nn(-c5ccccc5)c43)c(C)o2)cc1OC | inactive
2 | COc1ccc(-n2c(SC)nc3sc4c(c3c2=O)CCN(C(C)=O)C4)cc1 | inactive
3 | CCOc1ccc(CNCCSc2nnnn2C)cc1 | inactive
4 | N#Cc1nc(Cc2ccccc2)oc1NCCc1ccccc1 | 16.9 µM (active)
5 | Cc1[nH]n(-c2ccccc2)c(=O)c1N=Nc1ccccc1C(=O)N1CCCCC1 | inactive
6 | CCN(CC)S(=O)(=O)c1ccc2c(c1)nc(CN(C)C(=O)Nc1ccc(Cl)cc1)n2C | inactive
7 | COc1ccccc1CNC(=O)C(=O)NCC(c1cccs1)S(=O)(=O)c1cccs1 (stereo unspecified) | inactive
8 | Cc1c(C(=O)Nc2ccccn2)oc2ccc(Br)cc12 | 2.13 µM (active)
9 | COc1ccccc1/C=C/C(=O)NC(=S)N1CCOCC1 | 12 µM (active)
10 | Nc1c(NCCc2ccccc2)c2ccccc2oc1=O | inactive
11 | Cc1c2cnn(-c3ccccc3)c(=O)c2c(C)n1C(C)C(=O)Nc1ccc(Br)cc1F (stereo unspecified) | inactive
12 | O=S(=O)(Cc1nnnn1-c1ccc(Br)cc1)c1ccc(F)cc1 | inactive
13 | CC1CCCC(C)N1C(=O)CN1CCN(c2nc(-c3ccc(F)cc3)cs2)CC1 (stereo unspecified) | inactive
14 | Cc1cccc(CSc2nc3ccncc3n2CC(=O)N(C)C2CCCCC2)c1 | inactive
15 | Cc1ccc(S(=O)(=O)c2nc(-c3cccs3)oc2N2CCCCC2)cc1 | inactive
16 | COc1ccc(Nc2nc(=O)[nH]nc2C)cc1 | inactive
17 | NC(=O)CSc1nc2c(oc3ccccc32)c(=O)n1Cc1ccccc1 | inactive
18 | Cc1oc(C)c(C(=O)NCCCC(=O)O)c1C(=O)NCCCC(=O)O | inactive
19 | O=C(N/N=C/c1ccc(O)c(O)c1)C1c2ccccc2Oc2ccccc21 | inactive
20 | Cc1ccccc1CSCCNC(=O)C1CCN(S(=O)(=O)Cc2ccccc2)CC1 | inactive
21 | Cc1cc(-n2nc(C)cc2C)n2ncc(-c3ccccc3)c2n1 | inactive
22 | O=C(NCc1cn2ccsc2n1)Nc1cccc(Cl)c1 | inactive

Row | SMILES | Potency
23 | Cc1ccn(-c2cccc(-n3ccc(C)n3)n2)n1 | 3.38 µM (active)
24 | COc1ccc(C(C)NC(=O)C23CC4CC(CC(C4)C2)C3)cc1 (stereo unspecified) | inactive
25 | Cc1c(Cl)cccc1NC(=O)C(=O)NCCc1csc2nc(-c3ccccc3F)nn12 | inactive
26 | Cc1cc(=O)oc2cc(NC(=O)C(C)Oc3ccccc3)ccc12 (stereo unspecified) | inactive
27 | O=C(CN1CCOCC1)Nc1c(Cl)cc(Cl)cc1Cl | inactive
28 | COc1ccc(C(=O)NC2=NCCS2)c(OC)c1 | 6.01 µM (active)
29 | CCOC(=O)c1c(NC(=O)CNC2CCCc3ccccc32)sc(C(N)=O)c1C (stereo unspecified) | inactive
30 | CCN(CC)c1ccc(NC(=O)Cn2nc3c(cc2=O)CCCC3)c(C)c1 | inactive
31 | Cn1c(=O)c2sccc2n2c(CCC(=O)NCc3ccccc3Cl)nnc12 | inactive
32 | CCCCC12CN3CC(C)(CN(C1)C3c1ccc(O)c(OC)c1)C2=O (stereo unspecified) | inactive
33 | Cn1c2c(c(=O)n(C)c1=O)C(c1cccc([N+](=O)[O-])c1)Nc1ccccc1O2 (stereo unspecified) | inactive
34 | COc1cc(Cl)ccc1OCc1cc(C(=O)N(C)CCc2c(C)n[nH]c2C)no1 | inactive
35 | COc1cccc(-c2nc(S(=O)(=O)c3ccc(C)cc3)c(NCc3ccccc3)o2)c1 | inactive
36 | CCOCCn1ccc2c(OCC(=O)NCc3ccc(C)cc3)cccc2c1=O | inactive
37 | CCC(=O)Nc1ccccc1-c1nc2ccccc2n(CC(=O)Nc2ccc(C)c(C)c2)c1=O | inactive
38 | Cc1cccc[n+]1CC(=O)c1ccccc1 | inactive
39 | Cc1ccc2c(c1)C1CN(C)CCC1N2S(=O)(=O)c1cccc(F)c1 (stereo unspecified) | inactive
40 | Clc1ccc(Cc2nnc(-c3cccs3)o2)cc1 | 19 µM (active)
41 | CC(=O)c1ccc(N2CCN(C(=O)CCc3ccccc3)CC2)cc1 | inactive
42 | COc1ccc(C(=O)NCCSc2ccccc2C)cc1 | 3.79 µM (active)
43 | COc1ccc(NC(=O)C2C3CCC(O3)C2C(=O)O)cc1OC (stereo unspecified) | inactive
44 | COC(=O)c1ccc(CNC(=O)c2ccc3oc(C(C)C)nc3c2)cc1 | 13.5 µM (active)

Row | SMILES | Potency
45 | O=C(Nc1ccccc1Cl)O/N=C(/c1ccccc1)c1ccccn1 | inactive
46 | Cc1ccc(S(=O)(=O)N(C)C)cc1NC(=O)C1Cc2ccccc2CN1C(=O)c1ccco1 (stereo unspecified) | inactive
47 | COc1ccc(NC(=O)Cn2c(=O)n(CCC(C)C)c(=O)c3cccnc32)cc1Cl | inactive
48 | Cc1ccc2nc(-c3ccccc3)cc(C(=O)O)c2c1 | 12 µM (active)
49 | C/C(=N\NC(N)=S)c1cccnc1 | inactive
50 | O=C(Nc1cccc(-c2nc3ccccc3[nH]2)c1)c1ccc(C(=O)Nc2cccc(-c3nc4ccccc4[nH]3)c2)cc1 | 12 µM (active)
51 | CSc1ccc(CCNC(=O)c2ccc3c(c2)nc2n3CCOC2)cc1 | inactive
52 | Cc1ccc(Cc2nc(-c3cccc(C)c3)no2)cc1 | 10.7 µM (active)
53 | CCOC(=O)/C=c1\s/c(=C\c2ccc(C#N)cc2)c(=O)n1CC(=O)Nc1cccc(C)c1C | inactive
54 | Cc1ccc(NC(=O)C2CCCN2S(=O)(=O)c2cccc3cccnc23)c(C)c1 (stereo unspecified) | inactive
55 | CCOc1ccc(NC(=O)c2cc(S(=O)(=O)N3CCCC3)c[nH]2)cc1 | inactive
56 | O=C(Nc1ccccc1)Nc1nnc(COc2ccccc2F)s1 | inactive
57 | COc1ccc2c(-c3ccccc3)cc(SCC(=O)N(C)C3CCS(=O)(=O)C3)nc2c1 (stereo unspecified) | inactive
58 | CC1CCc2c(sc3nc4n(c(=O)c23)CCS4)C1 (stereo unspecified) | 21.3 µM (active)
59 | CC(=O)Nc1ccc(-c2nc3ccccc3o2)cc1 | 3.01 µM (active)
60 | C=CCC(NCc1ccco1)c1ccc(OC)cc1 (stereo unspecified) | inactive
61 | O=C(C1CCN(c2nnc(-n3cccc3)s2)CC1)N1CCc2ccccc2C1 | inactive
62 | O=C(NC1CCCCC1)c1ccc2c(c1)N(Cc1ccc(Cl)cc1)C(=O)c1ccccc1S2=O (stereo unspecified) | inactive
63 | COc1ccc(Cn2cccc(NC(=O)Nc3ccc(C#N)cc3)c2=O)cc1 | inactive
64 | Cn1ncc(Br)c1C(=O)NCc1cccs1 | inactive
65 | CCn1c(=O)c(=O)n(CC)c2cc(N3CCCCC3)c(NC(=O)c3cccc(F)c3)cc21 | inactive
66 | CCCN(CC(=O)NC(=O)NC1CCCCC1)CC(=O)Nc1cc(Cl)ccc1Cl | inactive
